Screens (PubChem BioAssay)
An excerpt weighted towards active compounds, which were near 15% of everything screened.
DT40 TDP1 no CPT: qHTS for Inhibitors of human tyrosyl-DNA phosphodiesterase 1 (TDP1): qHTS in cells in absence of CPT. DT40 Tdp1-/- hTDP1 cells, no CPT, ATP luminescence, 48 h. actives 15% (n = 420,000). AID 686978, 2013. Potency, µM (doses to about 46.2 µM), actives largely listed as inhibitors; note: nearly all actives have a fitted effect of over 55% in size
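A cellular qHTS used chicken DT40 cells lacking endogenous Tdp1 but carrying stably transfected human TDP1. Compounds were applied without camptothecin, and cell growth kinetics were judged by ATP-dependent luminescence after ≥48 hr.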
Gal4-VP16 FLuc: inhibits Gal4-VP16 luciferase reporter, ROR gamma counter-screen | Potency, µM (highest dose often 53.6 µM), most hits filed as inhibitors | AID 2546 | actives 3.5% (n = 310,000) | Drosophila S2 Gal4-VP16 UAS-luciferase, luminescence, 20 h;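 note: Gal4-VP16 expression switched on by copper sulfate through the metallothionein promoter; nearly all actives have a fitted effect of over 50% in size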
RORgamma inh: ROR gamma (mouse) transcription inhibition; Drosophila S2 Gal4-RORgamma UAS-luciferase reporter, 20 h; Potency, µM (titrated, usually from 53.6 µM), usual class: inhibitors; actives 5.4% (n = 310,000); AID 2551; note: nearly all actives have a fitted effect of over 60% in size
Target sequence (P51450 whole entry, looked up, the tested form may be a part): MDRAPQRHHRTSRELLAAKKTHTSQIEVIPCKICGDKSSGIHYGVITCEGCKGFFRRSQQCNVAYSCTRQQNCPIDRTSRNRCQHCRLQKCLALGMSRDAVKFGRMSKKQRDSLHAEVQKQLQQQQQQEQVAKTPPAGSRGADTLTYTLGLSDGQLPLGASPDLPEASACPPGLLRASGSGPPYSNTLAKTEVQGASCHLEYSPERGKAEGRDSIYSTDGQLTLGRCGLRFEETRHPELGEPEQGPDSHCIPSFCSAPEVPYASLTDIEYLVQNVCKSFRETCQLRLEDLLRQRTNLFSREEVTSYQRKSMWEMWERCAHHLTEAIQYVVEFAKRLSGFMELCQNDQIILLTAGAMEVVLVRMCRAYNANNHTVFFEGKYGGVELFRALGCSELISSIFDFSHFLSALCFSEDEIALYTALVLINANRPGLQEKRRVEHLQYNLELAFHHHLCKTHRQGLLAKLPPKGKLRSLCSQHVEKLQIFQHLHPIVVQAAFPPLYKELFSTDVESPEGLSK
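Stably transfected Drosophila Schneider cells are the test system, with ROR gamma fused to Gal4 and luciferase under UAS control; luminescence is read after 20 hr of 700 uM copper sulfate induction at ambient temperature.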
12-LOX inh: blocks human arachidonate 12S-lipoxygenase. purified 12hLO, xylenol orange hydroperoxide absorbance. AID 1671190. P18054. actives 1.1% (n = 580,000). Potency, µM (top dose mostly 108 µM), actives largely listed as inhibitors
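Purified human 12hLO at 150 nM in 25 mM Hepes, 0.01% Triton X-100, pH 7.0, preincubated 15 min at room temperature with compound. Reaction started with 40 uM arachidonic acid, 30 min at room temperature. Hydroperoxide measured by Fe-xylenol orange, 573/405 nm absorbance ratio.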
ELG1 repair inh: ELG1-dependent DNA repair inhibition; Potency, µM (top dose mostly 46.1 µM), usual class: inhibitors; HEK293T ELG1-luciferase reporter, luminescence, 16 h; DNA damage induced by 5-fluorouridine; actives 2.3% (n = 330,000); note: nearly all actives have a fitted effect of over 55% in size
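DMSO vehicle served as the neutral condition. Each well held 2,000 cells given 5-fluorouridine plus compound; after 16 hr at 37 °C/5% CO2, ONE-Glo was added and luciferase measured 30 min later.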
DT40 TDP1 CPT: DT40-hTDP1 cell growth loss with CPT. chicken DT40 Tdp1-/-;hTDP1 cells + 20 nM CPT, ATP luminescence, 48 h. actives 12% (n = 420,000). Potency, µM (doses to about 46.2 µM), actives largely listed as inhibitors; note: nearly all actives have a fitted effect of over 55% in size
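Cell growth measured by CellTiter-Glo luminescence after a minimum 48 h, 37 C compound exposure with 20 nM CPT in Tdp1-knockout DT40 cells stably expressing hTDP1, seeded 400/well; qHTS titration format.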
Numbers stand for hits; [ ] = another dose, or the depositor's remark. Calls come from the whole dose curve; as a rule, active = well fitted curve in the direction sought with a large enough effect; inconclusive = small, poorly fitted or top-dose-only effect, or another doubt; inactive = no such curve, though single readings can be large; an effect the other way counts as inactive or inconclusive.

For Cc1c(F)cc2c(=O)c(C(=O)O)cn3c2c1CCC3C (stereo not given) the results were 12-LOX inh inactive[22.9 µM].
For BrC(/C=N/N1CCN(Cc2ccccc2)CC1)=C/c1ccccc1 the results were DT40 TDP1 no CPT 6.51µM, Gal4-VP16 FLuc inactive, RORgamma inh inactive, 12-LOX inh inactive, ELG1 repair inh inconclusive and DT40 TDP1 CPT 13µM.
Screening CC(C)(C)c1ccc(-c2nc3c(C#N)c(-c4ccc5c(c4)OCO5)ccn3n2)cc1 returned DT40 TDP1 no CPT 13µM, Gal4-VP16 FLuc inactive, RORgamma inh inactive, 12-LOX inh inactive, ELG1 repair inh inactive and DT40 TDP1 CPT 18µM.
O=C(c1ccccc1)N1CCN(c2nc3ccc([N+](=O)[O-])cc3s2)CC1 was read as DT40 TDP1 no CPT 5.2µM, Gal4-VP16 FLuc 8.9µM, RORgamma inh inconclusive, 12-LOX inh inactive, ELG1 repair inh inactive and DT40 TDP1 CPT 6.5µM.
`CCn1c(=O)cc(OCC(=O)N2CCN(c3ccc(C(C)=O)cc3)CC2)c2ccccc21` gave DT40 TDP1 no CPT inactive, 12-LOX inh inactive and DT40 TDP1 CPT inactive.
Screening COCCCNC(=O)C1CCC(CNS(=O)(=O)c2ccc3c(c2)N(C(C)=O)CCO3)CC1 (stereo not given) returned DT40 TDP1 no CPT inactive, Gal4-VP16 FLuc inactive, RORgamma inh inactive, 12-LOX inh inactive, ELG1 repair inh inactive and DT40 TDP1 CPT inactive.
For O=C(Nc1nnc(-c2ccc(Cl)s2)o1)C1CCCCC1 the results were DT40 TDP1 no CPT inconclusive, 12-LOX inh inactive and DT40 TDP1 CPT 15µM.
`O=C(Nc1ccc(Cl)cc1)c1cc2cc(Cl)ccc2[nH]1` gave 12-LOX inh inactive.
CC(=O)n1cc(/C=N/NC(=O)c2ccc([N+](=O)[O-])cc2)c2ccccc21 was read as DT40 TDP1 no CPT inconclusive, Gal4-VP16 FLuc inconclusive, RORgamma inh 3.5µM, 12-LOX inh inactive, ELG1 repair inh inactive and DT40 TDP1 CPT inactive.
For Oc1ccc(Nc2nc(-c3cccnc3)cs2)cc1 the results were DT40 TDP1 no CPT 23µM, Gal4-VP16 FLuc inactive, RORgamma inh inactive[1.91 µM], ELG1 repair inh inconclusive and DT40 TDP1 CPT 21µM.
For O=C(N/N=C\c1ccc(CNS(=O)(=O)c2ccccc2)o1)C(=O)Nc1ccc(F)cc1 the results were DT40 TDP1 no CPT inconclusive, Gal4-VP16 FLuc inactive, RORgamma inh inconclusive, 12-LOX inh inactive, ELG1 repair inh inactive and DT40 TDP1 CPT inconclusive.
Screening OCCNCCCOc1cc(Cl)ccc1Cl returned DT40 TDP1 no CPT 18.4µM, Gal4-VP16 FLuc inactive, RORgamma inh inactive, 12-LOX inh inactive, ELG1 repair inh inconclusive and DT40 TDP1 CPT inconclusive.
`Cc1ccc(CN(Cc2ccco2)C(=O)c2cccc(C)c2)cc1` gave DT40 TDP1 no CPT 16.4µM, 12-LOX inh inactive and DT40 TDP1 CPT 14.6µM.
COc1ccc(OC)c(NC(=O)c2cccn2-c2nnc(N3CCCCC3)s2)c1 was read as DT40 TDP1 no CPT inconclusive, 12-LOX inh inactive and DT40 TDP1 CPT 21µM.
`CC(C)(C)NC(=O)/C=C/c1cccs1` gave DT40 TDP1 no CPT inactive, Gal4-VP16 FLuc inactive, RORgamma inh inactive, 12-LOX inh inactive, ELG1 repair inh inactive and DT40 TDP1 CPT inactive.
For O=[N+]([O-])c1ccc(N=Cc2sc3ccccc3c2O)cc1 the results were DT40 TDP1 no CPT inactive, Gal4-VP16 FLuc inactive, RORgamma inh inactive, 12-LOX inh inactive, ELG1 repair inh inconclusive and DT40 TDP1 CPT inactive.
`CN(CC(=O)NC(N)=O)C(c1ccccc1)c1ccccc1` gave 12-LOX inh inactive.
Screening CCn1c(=O)c(C(=O)CN(C)CC(=O)Nc2ccccc2Br)c(N)n(Cc2ccccc2)c1=O returned DT40 TDP1 no CPT 18µM, 12-LOX inh inactive, ELG1 repair inh inconclusive and DT40 TDP1 CPT 21µM.
`O=C1CC(c2cc(Br)ccc2F)c2cc3c(cc2N1)CCC3` (stereo not given) gave DT40 TDP1 no CPT 2.6µM, Gal4-VP16 FLuc inactive, RORgamma inh inactive, 12-LOX inh inactive, ELG1 repair inh inconclusive and DT40 TDP1 CPT 2.9µM.
Screening Cc1cc2oc(C(=O)N(Cc3ccccc3)Cc3ccco3)cc(=O)c2cc1Cl returned 12-LOX inh inactive.
CC(C)(O)C#Cc1ccc(C(=O)NCc2ccccc2)cc1 was read as 12-LOX inh inactive.
`COc1ccc(-c2cc(C(F)(F)F)nc(N3CCN(C)CC3)n2)cc1OC` gave DT40 TDP1 no CPT 20.6µM, Gal4-VP16 FLuc inactive, RORgamma inh inactive, 12-LOX inh inactive, ELG1 repair inh inconclusive and DT40 TDP1 CPT inconclusive.
`CC1CCCN(S(=O)(=O)c2cc(C(=O)OCc3nc4ccccc4o3)ccc2Cl)C1` (stereo not given) gave 12-LOX inh inactive.
`Cc1ccc(C(=O)/C=C\N(C)C)cc1` gave 12-LOX inh 56µM.
O=C(Nc1ccccc1N1CCOCC1)c1ccc(F)c(S(=O)(=O)N2CCOCC2)c1 was read as DT40 TDP1 no CPT inactive, 12-LOX inh inactive, ELG1 repair inh inactive and DT40 TDP1 CPT inconclusive.
Screening CCn1cc(C(=O)O)c(=O)c2cc(F)c(N3CCNC(C)C3)c(F)c21 (stereo not given) returned DT40 TDP1 no CPT inconclusive, Gal4-VP16 FLuc inactive, RORgamma inh inactive, 12-LOX inh inactive and DT40 TDP1 CPT 14.6µM.
Screening Cc1nc(-c2ccc(NC(=O)C(C)(C)C)cc2)c(-c2ccccc2)o1 returned DT40 TDP1 no CPT 16µM, Gal4-VP16 FLuc inactive, RORgamma inh inactive, 12-LOX inh inactive, ELG1 repair inh inconclusive and DT40 TDP1 CPT inconclusive.
COc1ncc(C(=O)NCc2cccnc2N2CCN(C(C)=O)CC2)cn1 was read as 12-LOX inh inactive.
For O=C(Cn1cc(C(F)(F)F)ccc1=O)N1CCC2(CCCNC2=O)C1 (stereo not given) the results were 12-LOX inh inactive.
Screening Cc1ncsc1CN1C(=O)CO[C@H](c2ccc(NC(=O)c3cccnc3)cc2)[C@H]1CO returned 12-LOX inh inactive.
For COC(=O)CN(C(=S)Nc1ccc(F)cc1)C1CC(=O)N(c2ccc(OC)cc2)C1=O (stereo not given) the results were DT40 TDP1 no CPT inactive, Gal4-VP16 FLuc inactive, RORgamma inh inactive, 12-LOX inh 32µM, ELG1 repair inh inactive and DT40 TDP1 CPT inconclusive.
Screening COc1cc(-c2nc(C(=O)NC3CCCCC3)cc3c2[nH]c2ccccc23)cc(OC)c1OC returned DT40 TDP1 no CPT 23µM, Gal4-VP16 FLuc inactive, RORgamma inh inactive, 12-LOX inh inactive, ELG1 repair inh 5.8µM and DT40 TDP1 CPT 16µM.
O=C(c1cc(-c2ccccc2)n[nH]1)N1CCC2(CC1)CC(OCC1CC1)CCO2 (stereo not given) was read as 12-LOX inh inactive.
